In PubChem BioAssay (NCATS):
Values joined by “and” are separate entries in the source; they are usually repeats but may differ in a detail not shown here. Equal entries are not always repeated. Results filed as inconclusive are left out. A structure can be active in one record and inactive in another. Active and inactive are the calls of the source. Unless noted, calls follow the shape of the dose curve; as a rule, active = well fitted curve in the direction sought with a large enough effect; inconclusive = small, poorly fitted or top-dose-only effect, or another doubt; inactive = no such curve, though single readings can be large; an effect the other way counts as inactive or inconclusive.

Experiments:
[1] = AP1 Signaling Pathway (AID 357; active = well fitted curve in either direction with a large enough effect, not every such curve was filed as active;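 also: ME-180 reporter cells stimulated with EGF at its EC50 level; % is scaled to controls: 0 for no effect and ±100 for the full control effect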); details: ME-180 AP-1-bla reporter, EGF-induced, beta-lactamase ratio, 5 h; at 38 µM (top of the series)
In short: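 Beta-lactamase reporter under AP-1 response element, ME-180 background. Stimulus: EC50 EGF. Compound exposure 5 h, 37 °C. Detection: CCF4, 2.5 h RT, 460/530 nm. Values: AC50 from titration.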

[2] = target: Cytochrome P450 1A2 (Homo sapiens) (UniProt P05177); assay: p450-cyp1a2 (AID 410; calls by dose curve; also: potency is read from the fitted curve at half-maximal effect;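 as to activity change, negative = inhibition: -100% = full effect of reference inhibitor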)
In short: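 O-Demethylation of luciferin 6' methyl ether by human CYP1A2 is monitored as luciferase luminescence. Substrate sits at Km (100uM); enzyme is 20nM. Values are scaled to 57 uM furafylline as maximal inhibition.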

[3] = Stat Signaling Pathway (AID 446; active = well fitted curve in either direction with a large enough effect, not every such curve was filed as active;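 also: ME-180 cervical cancer cells given 40 pM IL-6 alongside compound; SIE-controlled beta-lactamase reporter measured as 460/530 nm FRET emission ratio; % is scaled to controls: 0 for no effect and ±100 for the full control effect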); details: ME-180 (cervical carcinoma) SIE beta-lactamase reporter, IL-6 stimulated, 5 h; at 38 µM (top of the series)
In short: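 Normalization used AC90 stimulation (300 pM IL-6) and AC90 inhibition (125 nM pan-JAK inhibitor at 40 pM IL-6). The underlying signal is SIE-driven beta-lactamase in ME-180 cells after 5 h IL-6 exposure with compound.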

[4] = target: Glucocorticoid receptor (Homo sapiens) (UniProt P04150); assay: GR-GFP Redistribution (AID 450;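 active = compounds whose dose series gives a full or clear partial fitted curve of increased nuclear translocation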; also: potency is read from the fitted curve at half-maximal effect); details: U2OS GR-GFP nuclear translocation, laser cytometry, 2 h
[5] = target: Glucocorticoid receptor (Homo sapiens) (UniProt P04150); assay: GR-EFC Redistribution (AID 451; calls by dose curve; also: potency is read from the fitted curve at half-maximal effect); details: CHO-K1 GR-EFC translocation, beta-gal luminescence, 2 h
In short: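 CHO-K1 cells expressing nuclear EA and GR-ED fragments of b-gal; compounds titrated up to 46 uM final, 2 h at 37 C. GR nuclear translocation read as complemented b-gal luminescence after 1 h RT detection.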

[6] = target: Mitogen-activated protein kinase 10 (Mus musculus) (UniProt Q61831); assay: JNK3 AlphaScreen Assay (AID 530; active = well fitted curve in either direction with a large enough effect, not every such curve was filed as active;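 also: kinase came from lysate of stimulated human HepG2 cells; signal reports phosphorylation of biotinylated GST-cJun 1-79 at Ser73 with 10 µM ATP; % is scaled to controls: 0 for no effect and ±100 for the full control effect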)
In short: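 Activity was read by AlphaScreen after JNK3-containing HepG2 lysate (cytokine pre-activated) phosphorylated biotinylated GST-cJun with 10 uM ATP at room temperature. Phospho-Ser73 cJun antibody with Protein-A acceptor beads provided detection.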

[7] = target: 3',5'-cyclic-AMP phosphodiesterase 4B (Homo sapiens) (UniProt Q07343); assay: qHTS Assay for Inhibitors of PDE-IV (AID 607; active = well fitted activation curve with a large enough effect in the main read-out, with a control signal flat, not every such curve was filed as active; also: % of control where 0% means no effect)
In short: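 HEK293 ACTOne cells with CNG channel (1000/well), endogenous PDE4; membrane potential dye, compounds up to 22.9 uM final. Fluorescence Ex 535/Em 590; RO 20-1724 (100 uM final) as reference.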

[8] = target: Guanine nucleotide-binding protein G(i) subunit alpha-1 (Homo sapiens) (UniProt P63096); assay: qHTS Assay for Inhibitors of RGS12 GoLoco Motif Activity (Green Fluorophore) (AID 879);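 also: 0% = labeled peptide with Gαi1 and full inhibition = labeled peptide alone without protein; negative values mean loss of peptide binding seen as reduced polarization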
In short: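 A drop in FITC polarization marked displacement of the FITC-tagged RGS12 GoLoco peptide (10 nM) from Gαi1 (50 nM). Compounds were incubated 10 min at room temperature in Tris pH 7.5 buffer containing 150 mM NaCl, 0.1 mM GDP and 0.05% NP40; unlabeled peptide titration served as control.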

[9] = target: Pyruvate kinase (Leishmania mexicana) (UniProt Q27686); assay: qHTS Validation Assay for Inhibitors of Leishmania Mexicana Pyruvate Kinase (AID 945);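 also: 0% = DMSO only neutral control wells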
In short: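 Mutant LmPYK (E451W), 0.2 nM, plus 0.5 mM PEP and 0.1 mM ADP in 50 mM imidazole pH 7.2 containing 0.01% Tween 20 and 0.05% BSA. Incubated 1 h at room temperature; luminescence via PKLight, normalized to DMSO.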

[10] = target: Pyruvate kinase PKM (Homo sapiens) (UniProt P14618); assay: qHTS Assay for Activators of Human Muscle Pyruvate Kinase (AID 954; active = well fitted curve in the direction sought with a large enough effect, not every such curve was filed as active;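 also: 0% = uninhibited enzyme and -100% = no enzyme or full thiadiazolimine inhibition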)
In short: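 Compound pinned into substrate mix (0.5 mM PEP, 0.1 mM ADP), then 0.1 nM PKM2 added; 1 h, RT. Stop/detection luciferase reagent added, luminescence read. Normalized to no-inhibition and no-enzyme or reference-inhibitor controls.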

[11] = target: Alpha-galactosidase A (Homo sapiens) (UniProt P06280); assay: Counterscreen for Glucocerebrosidase Inhibitors: qHTS Assay for Human alpha-Galactosidase at pH 4.5 (AID 992); also: 0% is about no effect
In short: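 Steps: enzyme (2 nM final), then compound across 0.7 nM to 77 uM, then 80 uM fluorogenic galactopyranoside substrate; incubate 20 min at room temperature; quench at pH 10; measure fluorescence at 365/440 nm.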

[12] = target: alpha-glucosidase (Oryza sativa, rice) (UniProt Q653V4); assay: Counterscreen for Glucocerebrosidase Inhibitors: qHTS Assay for Rice alpha-Glucosidase at pH 5.0 (AID 997);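 also: 0% = full activity with enzyme and -100% = basal without enzyme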
In short: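 Endpoint fluorogenic assay at pH 5.0: compounds (0.7 nM to 77 uM) titrated against 4 nM rice enzyme and 400 uM 4-MU-alpha-glucoside for 20 min at room temperature; NaOH/glycine stop, read ex 365/em 440 nm, Hill-fitted AC50.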

[13] = qHTS Assay for Lipid Storage Modulators (AID 1519; calls by dose curve); details: Drosophila S3 cells, BODIPY lipid droplet/cell ratio, laser cytometry, cells loaded with oleic acid; for activity change, negative = inhibition: at 57.5 µM (top of the series)
In short: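 Cells seeded at 5,000 per well were treated with compounds over a concentration series and loaded with oleic acid (400 uM, as added). Lipid droplet fluorescence (488 nm excitation, 500-530 nm channel) was read by laser-scanning cytometry and normalized to 20 uM Triacsin C.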

[14] = target: Ubiquitin carboxyl-terminal hydrolase 1 (Homo sapiens) (UniProt O94782); assay: Inhibitors of USP1/UAF1: Pilot qHTS (AID 504865);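 also: rhodamine fluorescence freed from ubiquitin-rhodamine substrate followed over time; top concentration of the series differs between compounds; % is scaled to controls: 0 for no effect and ±100 for the full control effect; nearly all actives have a fitted effect of over 35% in size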
In short: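 Deubiquitinase activity followed as kinetic rhodamine fluorescence release from 150 nM Ub-Rho. 1 nM USP1/UAF1 with compound, after 15 min room-temperature preincubation, in HEPES pH 7.8 buffer containing TCEP, EDTA, BSA and Tween-20.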

[15] = target: DNA dC->dU-editing enzyme APOBEC-3G (Homo sapiens) (UniProt Q9HC16); assay: qHTS for inhibitors of Vif-A3G interactions: Validation (AID 588379); also: 0% is about no effect
In short: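 Yellow fluorescence (Ex 488, Em 500-530) of Vif-coexpressing HeLa A3G-eYFP cells, scanned by Acumen cytometer, reports blocked A3G degradation. Cells plated at 700/well overnight at 37 deg C before compound addition, then a further overnight compound incubation at 37 deg C.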

[16] = tested on: Zika virus NS2B-NS3 protease; assay: Primary screen GU AMC qHTS for Zika virus inhibitors (AID 1347154); also: nearly all actives have a fitted effect of over 70% in size; also: potency is read from the fitted curve at half-maximal effect;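 as to activity change, negative = inhibition: 0% = no-inhibitor control and -100% = no-enzyme control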
In short: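 Unlinked Zika NS2B hydrophilic domain–NS3 protease complex at 25 nM in 10 mM Tris-HCl pH 8.0, 0.01% Tween 20, with an AMC peptide substrate. Fluorescence change (340/450 nm) over 15 min at room temperature, normalized to controls, fitted to 4-parameter Hill.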

[17] = Primary qHTS for small molecule stabilizers of the endoplasmic reticulum resident proteome: Secreted ER Calcium Modulated Protein (SERCaMP) assay (AID 1508630); also: % is scaled to controls: 0 for no effect and ±100 for the full control effect
In short: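 The SH-SY5Y reporter protocol was run at 3 concentrations up to 38.3 uM (primary) or 11 concentrations (follow-up): 16 h compound, 100 nM thapsigargin for 4 h, then extracellular luciferase luminescence.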

[18] = target: Cytochrome P450 2C9 (Homo sapiens) (UniProt P11712); assay: qHTS Assay for Inhibitors and Substrates of Cytochrome P450 2C9 (AID 883); also: potency is read from the fitted curve at half-maximal effect; nearly all actives have a fitted effect of over 60% in size
In short: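 Signal: luciferase luminescence reporting luciferin produced by CYP2C9. Conditions: 10nM enzyme, Luciferin-H 100uM at KM, 25mM KPO4, 37C, 60 min NADPH-driven reaction. Reference: 57uM sulphaphenazole as 100% inhibition.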

[19] = target: Cytochrome P450 3A4 (Homo sapiens) (UniProt P08684); assay: qHTS Assay for Activators of Cytochrome P450 3A4 (AID 885); also: nearly all actives have a fitted effect of over 65% in size
In short: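 Human CYP3A4 dealkylates Luciferin-PPXE to luciferin, which luciferase detection converts to light. Substrate was at its KM (25uM), buffer 200mM KPO4, reaction 60 min at RT.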

[20] = NFAT Signaling Pathway (AID 444; active = well fitted curve in either direction with a large enough effect, not every such curve was filed as active); details: Jurkat NFAT-bla M1, carbachol, beta-lactamase ratio, 5 h; at 38 µM (top of the series)
In short: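 Jurkat cells with NFAT-driven β-lactamase reporter and co-expressed M1 receptor, stimulated with carbachol (final 1 uM, ~EC50), compound titration, 5 h at 37 °C. CCF4 loaded 1 h at RT; 460/530 nm ratio gave %activity and AC50.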

[21] = target: Muscarinic acetylcholine receptor M1 (Rattus norvegicus) (UniProt P08482); assay: qHTS Assay for Antagonists of Acetylcholine Muscarinic M1 Receptor: Kinetic Measurement of Intracellular Calcium Response (AID 943);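 also: Fluo-4 calcium signal as peak divided by basal fluorescence over 4 min; nearly all actives have a fitted effect of over 75% in size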
In short: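 Antagonism is measured as inhibition of the carbachol-evoked calcium rise in CHO cells transfected with rat M1. Cells are dye-loaded, exposed to compound for 10 min, then stimulated with 100 nM carbachol (EC80).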

[22] = target: Muscarinic acetylcholine receptor M1 (Rattus norvegicus) (UniProt P08482); assay: qHTS Assay for Antagonists of Acetylcholine Muscarinic M1 Receptor: Measurement of IP-One Response (AID 944); also: nearly all actives have a fitted effect of over 75% in size
In short: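 Antagonist mode with rat M1 receptor transfected into CHO cells. Compound is added first for 10 min, carbachol at its EC80 follows for 30 min, and lysis reagents then allow TR-FRET detection of accumulated IP1.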

[23] = measured here: cell count channel max response
[24] = measured here: lipid channel max response

Chain of DNA dC->dU-editing enzyme APOBEC-3G (Homo sapiens) (Q9HC16 whole entry, looked up): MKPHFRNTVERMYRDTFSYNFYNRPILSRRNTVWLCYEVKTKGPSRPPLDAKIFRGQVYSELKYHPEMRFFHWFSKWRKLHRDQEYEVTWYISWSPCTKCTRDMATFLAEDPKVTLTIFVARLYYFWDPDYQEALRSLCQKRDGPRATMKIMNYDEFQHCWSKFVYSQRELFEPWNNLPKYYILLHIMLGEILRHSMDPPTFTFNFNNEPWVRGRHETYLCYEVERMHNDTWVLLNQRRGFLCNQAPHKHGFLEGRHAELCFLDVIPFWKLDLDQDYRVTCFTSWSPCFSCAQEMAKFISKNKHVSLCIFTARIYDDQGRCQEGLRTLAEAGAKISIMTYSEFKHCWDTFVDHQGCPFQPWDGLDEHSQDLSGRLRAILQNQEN
Chain of Ubiquitin carboxyl-terminal hydrolase 1 (Homo sapiens) (O94782 whole entry, looked up): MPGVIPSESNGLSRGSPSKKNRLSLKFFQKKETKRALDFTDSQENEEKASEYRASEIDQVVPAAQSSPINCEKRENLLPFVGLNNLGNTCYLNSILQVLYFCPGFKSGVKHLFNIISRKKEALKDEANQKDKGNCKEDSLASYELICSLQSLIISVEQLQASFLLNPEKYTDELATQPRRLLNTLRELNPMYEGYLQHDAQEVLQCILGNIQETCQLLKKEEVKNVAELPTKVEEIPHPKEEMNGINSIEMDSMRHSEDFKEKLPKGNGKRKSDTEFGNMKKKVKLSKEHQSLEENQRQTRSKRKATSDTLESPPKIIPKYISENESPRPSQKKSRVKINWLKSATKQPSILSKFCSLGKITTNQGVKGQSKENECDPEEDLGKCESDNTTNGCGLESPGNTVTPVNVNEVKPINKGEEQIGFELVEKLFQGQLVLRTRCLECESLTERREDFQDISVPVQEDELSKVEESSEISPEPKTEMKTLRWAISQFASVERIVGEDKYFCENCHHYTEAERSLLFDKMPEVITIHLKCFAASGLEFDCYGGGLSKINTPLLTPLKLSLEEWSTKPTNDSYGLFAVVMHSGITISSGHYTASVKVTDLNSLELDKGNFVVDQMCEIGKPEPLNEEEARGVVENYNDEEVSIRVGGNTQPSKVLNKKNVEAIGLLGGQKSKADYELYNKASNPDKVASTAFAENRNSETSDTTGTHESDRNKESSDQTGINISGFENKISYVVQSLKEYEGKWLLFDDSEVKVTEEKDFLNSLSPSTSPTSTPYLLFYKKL
Chain of 3',5'-cyclic-AMP phosphodiesterase 4B (Homo sapiens) (Q07343 whole entry, looked up): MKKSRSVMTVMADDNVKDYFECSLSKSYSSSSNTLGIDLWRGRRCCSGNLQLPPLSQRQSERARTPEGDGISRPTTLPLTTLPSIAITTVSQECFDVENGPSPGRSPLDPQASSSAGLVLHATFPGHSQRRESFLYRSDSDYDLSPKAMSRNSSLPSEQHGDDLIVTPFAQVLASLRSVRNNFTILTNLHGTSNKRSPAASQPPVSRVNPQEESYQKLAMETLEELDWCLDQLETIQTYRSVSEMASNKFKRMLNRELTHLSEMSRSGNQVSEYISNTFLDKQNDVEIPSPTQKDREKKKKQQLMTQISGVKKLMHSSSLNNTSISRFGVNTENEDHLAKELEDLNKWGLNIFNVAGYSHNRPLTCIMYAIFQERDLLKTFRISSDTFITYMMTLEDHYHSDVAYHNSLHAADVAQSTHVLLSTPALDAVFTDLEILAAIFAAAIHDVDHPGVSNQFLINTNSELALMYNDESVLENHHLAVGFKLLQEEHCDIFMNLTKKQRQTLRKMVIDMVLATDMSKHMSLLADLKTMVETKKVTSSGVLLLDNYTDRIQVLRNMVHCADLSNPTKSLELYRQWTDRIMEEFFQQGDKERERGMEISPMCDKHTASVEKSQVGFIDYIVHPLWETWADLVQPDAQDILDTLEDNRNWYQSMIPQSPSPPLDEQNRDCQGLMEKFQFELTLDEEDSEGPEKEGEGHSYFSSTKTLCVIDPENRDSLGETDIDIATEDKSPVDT
Chain of Glucocorticoid receptor (Homo sapiens) (P04150 whole entry, looked up, the tested form may be a part): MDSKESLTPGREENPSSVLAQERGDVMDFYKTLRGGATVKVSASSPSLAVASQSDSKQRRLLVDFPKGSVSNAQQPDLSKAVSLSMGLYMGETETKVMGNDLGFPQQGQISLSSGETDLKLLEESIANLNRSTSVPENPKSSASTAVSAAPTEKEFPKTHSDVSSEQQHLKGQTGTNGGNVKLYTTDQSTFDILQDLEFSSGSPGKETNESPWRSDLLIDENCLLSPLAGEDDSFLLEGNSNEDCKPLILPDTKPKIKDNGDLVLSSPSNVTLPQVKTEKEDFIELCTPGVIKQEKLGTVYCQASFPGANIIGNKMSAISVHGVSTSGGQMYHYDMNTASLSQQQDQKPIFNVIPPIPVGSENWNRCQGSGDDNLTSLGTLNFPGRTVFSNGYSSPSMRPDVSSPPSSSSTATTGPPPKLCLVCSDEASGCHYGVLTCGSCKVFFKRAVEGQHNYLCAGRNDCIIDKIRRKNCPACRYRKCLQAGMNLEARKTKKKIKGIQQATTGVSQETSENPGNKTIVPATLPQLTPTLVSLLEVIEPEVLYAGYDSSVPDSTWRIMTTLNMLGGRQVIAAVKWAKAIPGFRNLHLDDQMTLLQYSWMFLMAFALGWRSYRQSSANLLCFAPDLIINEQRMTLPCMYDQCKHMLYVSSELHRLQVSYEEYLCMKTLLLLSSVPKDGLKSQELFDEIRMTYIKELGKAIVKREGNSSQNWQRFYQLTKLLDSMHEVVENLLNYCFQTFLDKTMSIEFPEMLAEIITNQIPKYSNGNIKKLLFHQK
Chain of Cytochrome P450 1A2 (Homo sapiens) (P05177 whole entry, looked up): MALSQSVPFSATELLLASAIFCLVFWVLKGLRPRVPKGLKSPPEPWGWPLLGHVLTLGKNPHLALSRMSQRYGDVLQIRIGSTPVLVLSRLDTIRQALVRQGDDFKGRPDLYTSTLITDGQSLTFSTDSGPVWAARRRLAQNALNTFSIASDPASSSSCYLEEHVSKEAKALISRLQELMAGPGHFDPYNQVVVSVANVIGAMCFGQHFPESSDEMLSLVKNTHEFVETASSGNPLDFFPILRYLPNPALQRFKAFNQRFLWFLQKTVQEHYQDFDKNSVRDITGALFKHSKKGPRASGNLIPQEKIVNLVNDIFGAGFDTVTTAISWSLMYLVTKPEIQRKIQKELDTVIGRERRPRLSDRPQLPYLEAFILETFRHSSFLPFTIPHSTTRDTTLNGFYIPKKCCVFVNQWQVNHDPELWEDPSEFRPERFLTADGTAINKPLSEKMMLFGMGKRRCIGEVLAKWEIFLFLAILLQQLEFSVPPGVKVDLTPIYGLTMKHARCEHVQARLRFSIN
Chain of Cytochrome P450 3A4 (Homo sapiens) (P08684 whole entry, looked up): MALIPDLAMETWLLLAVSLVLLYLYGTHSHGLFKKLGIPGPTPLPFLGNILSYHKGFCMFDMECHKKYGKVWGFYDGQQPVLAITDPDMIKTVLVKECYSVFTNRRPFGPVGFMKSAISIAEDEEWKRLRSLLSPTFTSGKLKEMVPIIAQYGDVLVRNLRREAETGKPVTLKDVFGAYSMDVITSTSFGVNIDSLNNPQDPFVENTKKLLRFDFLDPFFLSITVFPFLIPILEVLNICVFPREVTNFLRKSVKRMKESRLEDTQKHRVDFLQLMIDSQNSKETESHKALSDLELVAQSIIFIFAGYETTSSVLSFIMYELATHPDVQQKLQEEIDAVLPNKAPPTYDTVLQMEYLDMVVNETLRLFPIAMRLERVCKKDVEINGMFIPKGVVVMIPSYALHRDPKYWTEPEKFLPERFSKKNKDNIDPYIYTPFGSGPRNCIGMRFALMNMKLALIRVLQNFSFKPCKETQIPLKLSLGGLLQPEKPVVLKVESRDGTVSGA
Chain of Alpha-galactosidase A (Homo sapiens) (P06280 whole entry, looked up): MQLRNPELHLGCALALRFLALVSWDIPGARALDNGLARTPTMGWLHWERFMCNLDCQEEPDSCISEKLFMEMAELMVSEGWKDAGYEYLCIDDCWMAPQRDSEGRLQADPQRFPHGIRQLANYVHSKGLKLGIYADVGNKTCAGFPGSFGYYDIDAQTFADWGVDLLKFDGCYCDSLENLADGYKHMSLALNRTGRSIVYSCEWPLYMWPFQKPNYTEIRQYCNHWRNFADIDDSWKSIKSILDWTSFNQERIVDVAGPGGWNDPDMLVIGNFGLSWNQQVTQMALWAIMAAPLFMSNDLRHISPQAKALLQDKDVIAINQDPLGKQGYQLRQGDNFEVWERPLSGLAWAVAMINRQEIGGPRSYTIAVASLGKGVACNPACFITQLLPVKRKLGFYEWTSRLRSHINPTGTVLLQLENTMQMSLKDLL
Chain of Guanine nucleotide-binding protein G(i) subunit alpha-1 (Homo sapiens) (P63096 whole entry, looked up): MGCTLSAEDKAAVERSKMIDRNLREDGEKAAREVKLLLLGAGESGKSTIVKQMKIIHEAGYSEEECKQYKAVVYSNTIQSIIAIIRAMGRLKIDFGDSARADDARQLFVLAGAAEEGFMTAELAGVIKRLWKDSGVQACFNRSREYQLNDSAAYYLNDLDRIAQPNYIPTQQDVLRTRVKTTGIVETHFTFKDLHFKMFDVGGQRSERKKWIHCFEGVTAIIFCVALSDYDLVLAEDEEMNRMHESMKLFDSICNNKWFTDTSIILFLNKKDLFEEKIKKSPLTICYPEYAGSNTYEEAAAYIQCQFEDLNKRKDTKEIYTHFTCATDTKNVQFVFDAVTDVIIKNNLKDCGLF
Chain of Pyruvate kinase (Leishmania mexicana) (Q27686 2-499 E452W): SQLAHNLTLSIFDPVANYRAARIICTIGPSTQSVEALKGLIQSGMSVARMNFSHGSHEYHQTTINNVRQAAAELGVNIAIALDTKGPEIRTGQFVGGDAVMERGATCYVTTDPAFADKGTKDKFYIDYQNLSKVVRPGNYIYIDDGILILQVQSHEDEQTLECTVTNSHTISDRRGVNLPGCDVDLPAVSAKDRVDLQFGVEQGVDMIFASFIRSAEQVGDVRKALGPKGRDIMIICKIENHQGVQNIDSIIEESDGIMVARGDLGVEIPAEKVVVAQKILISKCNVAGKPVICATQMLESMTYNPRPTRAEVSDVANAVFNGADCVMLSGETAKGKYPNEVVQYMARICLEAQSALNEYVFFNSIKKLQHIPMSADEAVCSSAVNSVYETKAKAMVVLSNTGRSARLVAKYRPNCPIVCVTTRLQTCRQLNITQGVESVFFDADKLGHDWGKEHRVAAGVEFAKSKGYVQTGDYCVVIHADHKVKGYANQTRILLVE

N[C@@H](CO)C(=O)O
0.892%: max response [13, 23]
inactive: activity change, negative = inhibition [1] 6.64% | Potency [2] | activity, negative = inhibition [3] -12.9% | Potency [4] > 46 µM | Potency [5] > 46 µM | Potency [6] | Potency [7] | outcome [8] | Potency [9] | outcome [10] | outcome [11] | outcome [12] | activity change, negative = inhibition [13] -1.57% | Potency [14] | Potency [15] | Potency [16] | Potency [17]
-1.78%: max response [13, 24]

O=C(O)Cc1cc2ccccc2nc1C(=O)O
1.68%: max response [13, 23]
inactive: Potency [2] | Potency [4] > 46 µM | Potency [5] > 46 µM | Potency [6] | Potency [7] | activity change, negative = inhibition [13] -1.15% | Potency [14] | Potency [15] | Potency [16] | Potency [17]
0.785%: max response [13, 24]

COc1cc(N)c(Cl)cc1C(=O)CCC1CCN(CCNS(C)(=O)=O)CC1
24.1%: max response [13, 23]
inactive: Potency [2] | Potency [4] > 46 µM | Potency [5] > 46 µM | Potency [6] | Potency [7] | Potency [19] | activity change, negative = inhibition [13] 6.39% | Potency [14] | Potency [15] | Potency [16] | Potency [17]
32.4%: max response [13, 24]
active: Potency [18] 0.251 µM

N[C@H](C(=O)O)c1ccc(C(=O)O)c(O)c1
inactive: Potency [2] | Potency [4] > 46 µM | Potency [5] > 46 µM | Potency [7] | activity change, negative = inhibition [13] 2.68% | Potency [14] | Potency [15] | Potency [17]
-19.5%: max response [13, 23]
active: Potency [16] 26.7 µM
-17.3%: max response [13, 24]

CC(N)=NCCC[C@H](N)C(=O)O
-3.8%: max response [13, 24]
-7.21%: max response [13, 23]
inactive: activity change, negative = inhibition [1] -5.19% | activity change, negative = inhibition [20] 5.13% | activity, negative = inhibition [3] -24.9% | Potency [4] > 46 µM | Potency [5] > 46 µM | Potency [6] | Potency [7] | outcome [8] | Potency [21] | Potency [22] | Potency [9] | outcome [10] | outcome [11] | outcome [12] | activity change, negative = inhibition [13] 4.11% | Potency [14] | Potency [15] | Potency [16] | Potency [17]

CCS(=O)(=O)N(C)[C@@H]1c2cc(C#N)ccc2OC(C)(C)[C@H]1O
20 µM (active) and inactive: Potency [2]
inactive: Potency [4] > 46 µM | Potency [5] > 46 µM | Potency [6] | Potency [7] | Potency [19] | activity change, negative = inhibition [13] 2.68% and 2.28% | Potency [14] | Potency [15] | Potency [16] | Potency [17]
22.1% and 18.9%: max response [13, 24]
17.8% and 15.2%: max response [13, 23]
